Measured values as given in PubChem BioAssay (NCATS).
Inconclusive results are not listed. A number with no mark means an inactive call. The source made the active and inactive calls. Calls come from the whole dose curve; as a rule, active = well fitted cell-killing curve with a large enough effect; inconclusive = small, poorly fitted or top-dose-only effect, or effect the other way; inactive = flat fitted curve, though single readings scatter. Where a SMILES comes first, the peptide text is derived from it.

These compounds were tested on PA-1 (assay: Primary qHTS to identify gynecologic anti-cancer compounds using libraries of approved drugs and bioactive compounds (AID 1345084; note: nearly all actives have a fitted effect of over 55% in size)). Conditions: Gynecologic cancer cell panel viability, ATPlite luminescence, 48 h; series mostly up to 57.5 µM; activity change, negative = cytotoxicity: at the top concentration.
Outline: (§1)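 Five-point cytotoxicity, 48 h drug exposure at 37 C, 5% CO2, on cells seeded 16 h beforehand. ATP content read by ATPlite luminescence.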
% is set by controls: 0 for no effect and ±100 for the full control effect.

| Compound | activity change, negative = cytotoxicity | Potency |
| --- | --- | --- |
| Nc1nc(CC(=O)Nc2ccc(CCNCC(O)c3ccccc3)cc2)cs1 (stereo not given) | 11.1% |  |
| COc1ccc([C@@H]2N[C@H](C(=O)O)Cc3c2[nH]c2ccccc32)cc1CN1CCN(c2ccccc2F)CC1 | 11.2% |  |
| CC1NC(=O)CNC(=O)C(C(C)C)NC(=O)C2CCCN2C(=O)C(C(C)C)NC(=O)C(Cc2c[nH]c3ccccc23)NC1=O (stereo not given) (cyclo(GAWVPV); configuration not given here) | -8.06% [at 25.3 µM] |  |
| CC(C)(C)c1cc(CN2CCN(CC(O)c3ccc(Cl)cc3)CC2)cc(C(C)(C)C)c1O (stereo not given) | 3.57% |  |
| CC[C@@H](c1ccc(F)c(F)c1)n1c(C(=O)OC)c(-c2ccno2)[nH]c1=S | 3.18% |  |
| O=C(O)C[C@H]1CCC(=O)[C@@H]1C/C=C\CCOC1OC(CO)C(O)C(O)C1O (stereo not given in full) | 13.3% [at 38.5 µM] |  |
| N#Cc1ccc2[nH]c(O)c(-c3ccc(CN4CCOCC4)cn3)c2c1 | 12.5% |  |
| C=Cc1cc(O)cc2nc(-c3ccc(O)c(F)c3)oc12 | -3.74% |  |
| COc1ccc(C(OC2OC(CO)C(O)C(O)C2O)C(C)O)cc1 (stereo not given) | 4.32% [at 38.5 µM] |  |
| CC1CCC2(C(=O)OC3OC(COC4OC(CO)C(O)C(O)C4O)C(O)C(O)C3O)CCC3(C)C(=CCC4C5(C)CCC(O)C(C)(C(=O)O)C5CCC43C)C2C1(C)O (stereo not given) | -0.862% [at 11.6 µM] |  |
| Cc1cc(N2CCCCC2)nc2ccccc12 | 3% |  |
| C=CC1(C)CC2=CCC3C(C)(C(=O)O)CCCC3(C)C2CC1OC(C)=O (stereo not given) | 1.44% [at 38.5 µM] |  |
| Cc1cc(Nc2ncc(Cl)c(Nc3ccccc3S(=O)(=O)C(C)C)n2)c(OC(C)C)cc1C1CCNCC1 | -6.74% |  |
| CCn1c2ccccc2c2cc(CNC)ccc21 |  | inactive |
| O=S(=O)(NC1CCNCC1)c1cc(S(=O)(=O)c2ccccc2)ccc1C(F)(F)F | -0.235% |  |
| Cc1nnc(C(C)C)n1C1CC2CCC(C1)N2CC[C@H](NC(=O)C1CCC(F)(F)CC1)c1ccccc1 (stereo not given in full) | 0.184% |  |

| Compound | activity change, negative = cytotoxicity | Potency |
| --- | --- | --- |
| Cc1nn(C)c2c1C(c1ccc(C(F)(F)F)cc1)C(C#N)=C(N)O2 (stereo not given) | 5.31% |  |
| CC(=O)[C@@H]1CC[C@]2(C(=O)O)CC[C@]3(C)C(CCC4[C@@]5(C)CC[C@H](O)C(C)(C)C5CC[C@]43C)C12 (stereo not given in full) | 6.17% [at 25.3 µM] |  |
| COc1cc(/C=C/C(=O)OC(C)(C)C(OC2OC(CO)C(O)C(O)C2O)C(=O)OCc2ccc(OC3OC(CO)C(O)C(O)C3O)cc2)ccc1O (stereo not given) | -3.14% [at 25.3 µM] |  |
| Cc1cn2c(N)c(Cl)cc(C(=O)NCC3CCN(CC(C)C)CC3)c2n1 | 0.292% |  |
| COC1=CC(=O)O[C@@H](/C=C/c2ccccc2)[C@@H]1O | 28.5% |  |
| CCOC(=O)N1CCC(NCCNC(=O)c2ccccc2C)CC1 | -13.1% |  |
| C=C[C@@]1(C)CC(=O)C2[C@](C)(O1)[C@@H](OC(C)=O)[C@@H](O)[C@H]1C(C)(C)CCC[C@]21C (stereo not given in full) | 5.09% [at 11.6 µM] |  |
| O=C1N(CC2CCCCN2)CCN1c1ccccc1 (stereo not given) | 1.98% |  |
| COc1ccc(C(=O)O[C@H]2CC(C)=CC[C@@]3(C)[C@@H](OC(C)=O)C[C@@](O)(C(C)C)[C@H]23)cc1 | 9.51% [at 25.3 µM] |  |
| C=C1CC[C@H]2[C@@](C)(CCC(O)[C@@]2(C)CO)[C@@H]1C/C=C(/C(=O)O)C(O)CO (stereo not given in full) | 21.9% [at 38.5 µM] |  |
| COc1cc(/C=C/C(=O)OC2CC(C)=C(C(=O)O)/C2=C/CO[C@@H]2O[C@H](CO)[C@@H](O)[C@H](O)[C@H]2O)ccc1O (stereo not given in full) | 8.33% [at 25.3 µM] |  |
| CC(=O)OCC1=C[C@H](O)[C@@H]2C(C(=O)O)=CO[C@@H](O[C@@H]3O[C@H](CO)[C@@H](O)[C@H](O)[C@H]3O)[C@H]12 | 12.7% [at 25.3 µM] |  |
| C=CC(C)(C)O[C@@H]1O[C@H](CO[C@@H]2OC[C@](O)(CO)[C@H]2O)[C@@H](O)[C@H](O)[C@H]1O | -3.12% [at 38.5 µM] |  |
| COC(=O)[C@@H]1C2CC3c4[nH]c5ccccc5c4CCN3CC2CC[C@@H]1O (stereo not given in full) | 1.3% |  |
| FC(F)(F)c1cc(C(F)(F)F)c2ccc3nc(-c4nnco4)cn3c2n1 | -0.266% |  |
| COC(=O)C1=COC(OC2OC(CO)C(O)C(O)C2O)C2C1CC(OC(=O)C(O)CC(=O)O)C2C (stereo not given) | 2.5% [at 25.3 µM] |  |

These compounds were tested on SKOV3 in the same assay as above. Conditions: Gynecologic cancer cell panel viability, ATPlite luminescence, 48 h; series mostly up to 57.5 µM; activity change, negative = cytotoxicity: at the top concentration.
Outline: as §1

| Compound | activity change, negative = cytotoxicity | Potency |
| --- | --- | --- |
| COc1ccc([C@@H]2N[C@H](C(=O)O)Cc3c2[nH]c2ccccc32)cc1CN1CCN(c2ccccc2F)CC1 | -2.2% |  |
| CC(C)(C)c1cc(CN2CCN(CC(O)c3ccc(Cl)cc3)CC2)cc(C(C)(C)C)c1O (stereo not given) | 8.01% |  |
| N#Cc1ccc2[nH]c(O)c(-c3ccc(CN4CCOCC4)cn3)c2c1 | 0.0047% |  |
| C=Cc1cc(O)cc2nc(-c3ccc(O)c(F)c3)oc12 | -31.8% |  |
| C=CC1(C)CC2=CCC3C(C)(C(=O)O)CCCC3(C)C2CC1OC(C)=O (stereo not given) | 15.5% [at 38.5 µM] |  |
| CCn1c2ccccc2c2cc(CNC)ccc21 |  | inactive |
| CC1CCC2(C(=O)OC3OC(CO)C(O)C(O)C3O)CCC3(C)C(=CCC4C5(C)CC(O)C(O)C(C)(C(=O)O)C5CCC43C)C2C1(C)O (stereo not given) | -1.99% [at 25.3 µM] |  |
| Cc1cn2c(N)c(Cl)cc(C(=O)NCC3CCN(CC(C)C)CC3)c2n1 | -9.05% |  |
| CC(C)=CCC[C@](C)(O[C@@H]1O[C@H](CO[C@@H]2OC[C@@H](O)[C@H](O)[C@H]2O)[C@@H](O)[C@H](O)[C@H]1O)[C@H]1CC[C@]2(C)[C@@H]1[C@H](O)C[C@@H]1[C@@]3(C)CC[C@H](O[C@@H]4O[C@H](CO)[C@@H](O)[C@H](O)[C@H]4O[C@@H]4O[C@H](CO)[C@@H](O)[C@H](O)[C@H]4O)C(C)(C)[C@@H]3CC[C@]12C | 13.3% [at 25.3 µM] |  |
| COc1ccc2c(c1)OC[C@]1(O)c3cc4c(cc3O[C@H]21)OCO4 | 19.6% [at 38.5 µM] |  |
| COC(=O)[C@@]1(O)C=CC[C@@H]2[C@@]3(C)C[C@@H](c4ccoc4)OC(=O)[C@H]3CC[C@]21C | 6.78% [at 38.5 µM] |  |
| CC1(C)CC(=O)N(CCCCN2CCN(c3ncccn3)CC2)C(=O)C1 | 4.85% |  |
| C=C1CC[C@H]2[C@@](C)(CCC(O)[C@@]2(C)CO)[C@@H]1C/C=C(/C(=O)O)C(O)CO (stereo not given in full) | -0.0827% [at 38.5 µM] |  |
